The results in this text go back to article PMC5700166.

Substitutions are numbered along the chain they refer to.

What all share (assay): protein-binding microarray (PBM); PBM: ~300 nM protein, 6 mM HEPES pH 7.8, 80 mM KCl, 0.5 mM EDTA, 0.5 mM EGTA, 6% glycerol, 35 ng/ul poly-dIdC, 1% milk, 1 h, room temperature; Ap Aiptasia and Nv Nematostella (sea anemones) / Co Capsaspora / Aq Amphimedon (sponge) / Dm Drosophila / Hu human; RHD is the Rel homology domain; high values mean tight binding
What all share (conditions): dsDNA, one strand shown

In one test the target is T1, GST-Ap-NF-kB RHD (Exaiptasia pallida (Aiptasia), UniProt A0A913YAJ5 2-422).
T1 sequence: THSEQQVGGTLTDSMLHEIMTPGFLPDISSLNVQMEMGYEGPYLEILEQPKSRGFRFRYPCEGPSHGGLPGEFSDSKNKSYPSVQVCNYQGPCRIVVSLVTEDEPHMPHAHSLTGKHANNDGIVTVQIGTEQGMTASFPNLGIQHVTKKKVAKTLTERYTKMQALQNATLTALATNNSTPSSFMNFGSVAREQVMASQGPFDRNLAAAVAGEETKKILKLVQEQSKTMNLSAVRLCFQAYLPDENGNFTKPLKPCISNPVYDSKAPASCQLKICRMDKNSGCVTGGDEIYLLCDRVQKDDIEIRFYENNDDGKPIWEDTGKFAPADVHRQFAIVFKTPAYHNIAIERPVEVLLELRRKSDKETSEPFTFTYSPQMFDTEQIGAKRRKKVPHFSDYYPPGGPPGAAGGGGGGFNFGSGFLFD

Test [1] concerns the target T2, GST-Nv-NF-kB (Cys allele) (Nematostella vectensis, UniProt E5G601 2-411).
T2 sequence: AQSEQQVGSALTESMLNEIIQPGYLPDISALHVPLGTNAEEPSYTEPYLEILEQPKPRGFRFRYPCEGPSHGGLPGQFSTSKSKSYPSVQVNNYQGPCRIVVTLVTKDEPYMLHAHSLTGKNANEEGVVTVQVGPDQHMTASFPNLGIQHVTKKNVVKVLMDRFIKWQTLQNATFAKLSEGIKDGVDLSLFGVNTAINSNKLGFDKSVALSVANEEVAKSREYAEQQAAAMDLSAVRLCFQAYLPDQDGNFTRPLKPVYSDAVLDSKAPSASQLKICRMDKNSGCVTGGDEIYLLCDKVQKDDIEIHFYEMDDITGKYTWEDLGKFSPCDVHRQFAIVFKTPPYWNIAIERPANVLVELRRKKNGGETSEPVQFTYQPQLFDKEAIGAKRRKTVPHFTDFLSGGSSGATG

The target in test [2] is T3, GST-Nv-NF-kB (Ser allele) (Nematostella vectensis, UniProt A7UNT2 2-411).
T3 sequence: T2 sequence with Q21R, C66S, S207N, E215Q, V217A, E225K, A268E, D399E

The target in a further test is T4, GST-Co-NF-kB (Capsaspora owczarzaki, UniProt F1ARL5 200-546).
T4 sequence: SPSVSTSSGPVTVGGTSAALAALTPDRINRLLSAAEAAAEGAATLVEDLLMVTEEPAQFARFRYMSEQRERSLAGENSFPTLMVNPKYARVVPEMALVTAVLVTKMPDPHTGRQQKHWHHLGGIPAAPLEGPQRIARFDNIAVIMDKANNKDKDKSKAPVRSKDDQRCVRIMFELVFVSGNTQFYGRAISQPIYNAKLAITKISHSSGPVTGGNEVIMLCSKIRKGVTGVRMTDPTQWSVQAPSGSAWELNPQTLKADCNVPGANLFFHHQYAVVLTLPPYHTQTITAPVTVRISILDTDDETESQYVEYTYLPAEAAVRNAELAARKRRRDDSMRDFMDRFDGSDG

For another test, the target named is T5, GST-Dm-Relish (Drosophila melanogaster, UniProt Q94527 99-473).
T5 sequence: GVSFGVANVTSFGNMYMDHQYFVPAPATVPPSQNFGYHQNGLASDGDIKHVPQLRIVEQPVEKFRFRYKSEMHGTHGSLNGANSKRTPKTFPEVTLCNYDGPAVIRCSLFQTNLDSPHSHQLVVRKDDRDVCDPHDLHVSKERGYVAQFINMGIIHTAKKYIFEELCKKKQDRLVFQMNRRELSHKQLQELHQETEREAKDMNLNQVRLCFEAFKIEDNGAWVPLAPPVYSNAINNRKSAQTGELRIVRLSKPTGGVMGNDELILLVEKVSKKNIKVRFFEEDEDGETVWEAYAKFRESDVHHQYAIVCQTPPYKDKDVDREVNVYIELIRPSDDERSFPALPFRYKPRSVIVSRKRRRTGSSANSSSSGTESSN

In a further test the target is T6, GST-Aq-NF-kB (Amphimedon queenslandica, UniProt A9Y5G7 2-389).
T6 sequence: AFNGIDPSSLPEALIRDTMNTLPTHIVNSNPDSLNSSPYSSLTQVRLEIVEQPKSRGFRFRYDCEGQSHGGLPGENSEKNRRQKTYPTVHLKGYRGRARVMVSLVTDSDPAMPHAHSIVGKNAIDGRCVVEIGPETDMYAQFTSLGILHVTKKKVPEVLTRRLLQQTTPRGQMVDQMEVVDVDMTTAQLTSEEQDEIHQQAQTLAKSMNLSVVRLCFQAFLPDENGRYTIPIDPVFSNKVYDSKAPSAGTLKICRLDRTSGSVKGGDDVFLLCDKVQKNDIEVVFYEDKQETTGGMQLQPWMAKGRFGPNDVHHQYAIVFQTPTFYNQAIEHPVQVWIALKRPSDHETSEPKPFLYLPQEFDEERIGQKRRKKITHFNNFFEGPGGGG

The next test deals with GST-Hu-p50 (Homo sapiens, UniProt P19838 7-356).
GST-Hu-p50, sequence (P19838 7-356): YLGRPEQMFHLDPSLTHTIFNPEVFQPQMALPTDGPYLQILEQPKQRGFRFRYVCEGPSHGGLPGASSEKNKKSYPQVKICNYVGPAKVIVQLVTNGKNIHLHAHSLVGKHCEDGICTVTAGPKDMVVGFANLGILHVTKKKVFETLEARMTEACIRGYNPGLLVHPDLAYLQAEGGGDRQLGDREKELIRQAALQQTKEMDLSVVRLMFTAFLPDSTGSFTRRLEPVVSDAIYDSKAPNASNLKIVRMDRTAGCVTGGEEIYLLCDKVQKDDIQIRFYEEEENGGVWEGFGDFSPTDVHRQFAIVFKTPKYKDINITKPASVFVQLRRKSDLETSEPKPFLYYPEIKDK

“CCGATTAACATCAACAATTCCCCTGATGTTAATCGGGTCTTGATTCGCTTGACGCTGCTG”: the binding signal was 7.89 z-score with GST-Ap-NF-kB RHD; 8.85 z-score in test [1]; 10.8 z-score in test [2]; 7.14 z-score in the test with GST-Co-NF-kB; 5.11 z-score with GST-Dm-Relish; 5.93 z-score with GST-Aq-NF-kB. This sequence also registered a binding signal with GST-Hu-p50 of 6.81 z-score.

Take “CCGATTAACATCAATTTCCCCCCTGATGTTAATCGGGTCTTGATTCGCTTGACGCTGCTG”: the binding signal in the test with GST-Ap-NF-kB RHD was 7.89 z-score; in test [1], 7.68 z-score; in test [2] it was 8.79 z-score; with GST-Co-NF-kB it was 11.5 z-score; in the test with GST-Dm-Relish it was 6.02 z-score; with GST-Aq-NF-kB, 6.64 z-score. For the same sequence, in the test with GST-Hu-p50, the binding signal was determined as 6.75 z-score.

In the case of “CCGATTAACATCAAGAATTTCCCTGATGTTAATCGGGTCTTGATTCGCTTGACGCTGCTG”, the binding signal with GST-Ap-NF-kB RHD came out at 5.92 z-score; in test [1], 7.47 z-score; in test [2] it was 7.49 z-score; with GST-Co-NF-kB, 5.07 z-score; in the test with GST-Dm-Relish, 3.52 z-score; in the test with GST-Aq-NF-kB, 7.53 z-score. In the test with GST-Hu-p50, the binding signal is 5.23 z-score.

For the sequence “CCGATTAACATCAATTTCCCCCATGATGTTAATCGGGTCTTGATTCGCTTGACGCTGCTG”, the binding signal in the test with GST-Ap-NF-kB RHD turned out to be 7.52 z-score; in test [1], 7.6 z-score; in test [2], 8.86 z-score; in the test with GST-Co-NF-kB it was 10.7 z-score; with GST-Dm-Relish, 4.97 z-score; with GST-Aq-NF-kB it was 6.34 z-score. In the test with GST-Hu-p50, this sequence returned a binding signal of 6.86 z-score.

Take “CCGATTAACATCAGAAAACCCCCTGATGTTAATCGGGTCTTGATTCGCTTGACGCTGCTG”: the binding signal with GST-Ap-NF-kB RHD turned out to be 10.8 z-score; in test [1], 10 z-score; in test [2] it was 11 z-score; in the test with GST-Co-NF-kB it was 4.05 z-score; with GST-Dm-Relish it was 10 z-score; with GST-Aq-NF-kB it was 8.84 z-score. Also, the binding signal in the test with GST-Hu-p50 was 8.24 z-score.

For the sequence “CCGATTAACATCAGAGCTTCCCCTGATGTTAATCGGGTCTTGATTCGCTTGACGCTGCTG”, the binding signal in the test with GST-Ap-NF-kB RHD came out at 4.5 z-score; in test [1], 5.06 z-score; in test [2], 5.75 z-score; with GST-Co-NF-kB, 4.37 z-score; with GST-Dm-Relish, 3.56 z-score; in the test with GST-Aq-NF-kB, 4.57 z-score. The sequence further came in with a binding signal with GST-Hu-p50 of 4.17 z-score.

For “CCGATTAACATCACGAATTCCCCTGATGTTAATCGGGTCTTGATTCGCTTGACGCTGCTG”, the binding signal with GST-Ap-NF-kB RHD came out at 8.93 z-score; in test [1], 10.1 z-score; in test [2], 10.9 z-score; in the test with GST-Co-NF-kB, 7.11 z-score; in the test with GST-Dm-Relish, 6.96 z-score; with GST-Aq-NF-kB, 6.73 z-score. The same sequence registered a binding signal with GST-Hu-p50 of 6.95 z-score.

As for “CCGATTAACATCAGCAATTCCCCTGATGTTAATCGGGTCTTGATTCGCTTGACGCTGCTG”, the binding signal with GST-Ap-NF-kB RHD turned out to be 7.03 z-score; in test [1], 7.8 z-score; in test [2], 9.25 z-score; with GST-Co-NF-kB, 5.7 z-score; with GST-Dm-Relish it was 3.8 z-score; with GST-Aq-NF-kB, 5.36 z-score. This sequence also yielded a binding signal with GST-Hu-p50 of 6.4 z-score.

Regarding “CCGATTAACATCAAATCTTCCCCTGATGTTAATCGGGTCTTGATTCGCTTGACGCTGCTG”, the binding signal with GST-Ap-NF-kB RHD stood at 6.29 z-score; in test [1], 8.14 z-score; in test [2], 10.4 z-score; with GST-Co-NF-kB it was 9.84 z-score; with GST-Dm-Relish it was 4.74 z-score; in the test with GST-Aq-NF-kB, 6.11 z-score. For the same sequence, the binding signal with GST-Hu-p50 came to 6.14 z-score.

On to “CCGATTAACATCAGGCAGTCCCCTGATGTTAATCGGGTCTTGATTCGCTTGACGCTGCTG”, for which the binding signal with GST-Ap-NF-kB RHD is 5.54 z-score; in test [1], 4.49 z-score; in test [2], 3.59 z-score; with GST-Co-NF-kB, 1.33 z-score; with GST-Dm-Relish, 4.55 z-score; in the test with GST-Aq-NF-kB, 5.52 z-score. The sequence also returned a binding signal with GST-Hu-p50 of 4.48 z-score.

Consider “CCGATTAACATCAGGGCATCCCCTGATGTTAATCGGGTCTTGATTCGCTTGACGCTGCTG”, for which the binding signal in the test with GST-Ap-NF-kB RHD came to 7.7 z-score; in test [1] it was 8.03 z-score; in test [2], 5.95 z-score; in the test with GST-Co-NF-kB it was 2.46 z-score; in the test with GST-Dm-Relish, 9.13 z-score; in the test with GST-Aq-NF-kB it was 8.18 z-score. In addition, in the test with GST-Hu-p50, the binding signal worked out at 5.52 z-score.

For “CCGATTAACATCAAAGTCCCCCTTGATGTTAATCGGGTCTTGATTCGCTTGACGCTGCTG”, the binding signal with GST-Ap-NF-kB RHD is 7 z-score; in test [1] it was 6.84 z-score; in test [2] it was 6.92 z-score; with GST-Co-NF-kB, 4.36 z-score; in the test with GST-Dm-Relish, 8.18 z-score; with GST-Aq-NF-kB, 6.66 z-score. Further, the binding signal with GST-Hu-p50 was determined as 6.67 z-score.
